Records with an inconclusive call do not appear. A call without a number means that no potency is given here. Calls of active or inactive are those of the source. Unless noted, calls follow the shape of the dose curve; as a rule, active = well fitted inhibition curve with a large enough effect in the repeat runs; inconclusive = weak or mixed curves; inactive = no such curve, though single readings can be large or run the other way.
Assay: qHTS assay to identify small molecule agonists of the hypoxia (HIF-1) signaling pathway (AID 1224846; active = well fitted activation curve with a large enough effect in the signal ratio in the repeat runs, not every such curve was filed as active; the % refers to the signal ratio)
Conditions: HRE-bla ME-180 cells, beta-lactamase ratio, 17 h; series mostly up to 76.8 µM
Summary of the method: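 Compounds from the Tox21 10K library, dissolved in DMSO, are tested for induction of a hypoxia response element–controlled beta-lactamase reporter in ME-180 cells. Exposure lasts 17 hrs at 37C after a 5 hr settling period, followed by CCF4-AM FRET substrate.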

SMILES	Potency	activation
CC(C)OC(=O)C(C)N(C(=O)c1ccccc1)c1ccc(F)c(Cl)c1 (stereo unspecified)	inactive	–
C[C@@H](c1ncncc1F)C(O)(Cn1cncn1)c1ccc(F)cc1F (stereo partly specified)	inactive	–
OC(C#CCN1CCCC1)(c1ccccc1)c1ccccc1	inactive	–
CCC(Cl)CCC(Cl)C(Cl)CC(Cl)C(Cl)C(Cl)CCl (stereo unspecified)	inactive	–
O=[N+]([O-])c1ccc(NCCO)c(OCCO)c1	inactive	–
CC(C)(O)c1ccc(CNC(=O)c2cccnc2Oc2ccc(F)cc2)cc1	inactive	–
CC(CSC(=O)c1ccccc1)C(=O)N1C[C@@H](Sc2ccccc2)C[C@H]1C(=O)O (stereo partly specified)	–	0.628% [at 15.8 µM] (inactive)
CCCCC/C=C\C/C=C\CCCCCCCC(=O)NC(C)c1ccccc1 (stereo unspecified)	inactive	–
CN1Cc2cc(C(=O)N3CCC(C4CCNCC4)CC3)ccc2NC(CC(=O)O)C1=O (stereo unspecified)	inactive	–
COc1cc2nc(N(C)CCCNC(=O)C3CCCO3)nc(N)c2cc1OC (stereo unspecified)	inactive	–
COC(C)(C)CCO	inactive	–

Assay: qHTS assay to identify small molecule agonists of H2AX - cell viability counter screen (AID 1224847; calls by dose curve; also: nearly all actives have a fitted effect of over 30% in size; also: potency is read from the fitted curve at half-maximal effect; as to activity change, negative = cytotoxicity: top concentration of the series differs between compounds)
Conditions: CHO-K1 viability, CellTiter-Glo luminescence, 3 h; series mostly up to 154 µM
Summary of the method: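 Wild-type CHO-K1 cells (10% FBS medium) were plated overnight at 37C, exposed to compounds at 15 concentrations for 3 hr at 37C (0.76% DMSO final), and viability was read as CellTiter-Glo luminescence after 30 min at room temperature.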

SMILES	Potency	activity change, negative = cytotoxicity
O=C(NCC1CN(c2ccc(N3CCOCC3=O)cc2)C(=O)O1)c1ccc(Cl)s1 (stereo unspecified)	inactive	–
CC(COCCO)OCCO (stereo unspecified)	inactive	–
CCC(C)(C)CC	inactive	–
CCN(CC)CCNc1ccc(CNC=O)c2sc3ccc(OC)cc3c(=O)c12	inactive	–
CC[N+](C)(CC)CCOC(=O)C(O)(c1ccccc1)C1CCCCC1 (stereo unspecified)	inactive	–
CN1CCC(N(Cc2cccs2)c2ccccc2)CC1	inactive	–
C=C(C)C(=O)OCC	inactive	–
C[N+]1(CC2COC(c3ccccc3)(C3CCCCC3)O2)CCCCC1 (stereo unspecified)	inactive	–
NCCCN1CCOCC1	inactive	–
CC(=O)[O][Al]	inactive	–
NC(=O)C(c1ccccc1)(c1ccccc1)[C@@H]1CCN(CCc2ccc3c(c2)CCO3)C1	inactive	–
CC(=O)[O][Al][O]C(C)=O	inactive	–
CCCCOC(=O)CCCCCCCC(=O)OCCCC	inactive	–
CCCCC(CC)COC(=O)CCCCCCCCC(=O)OCC(CC)CCCC (stereo unspecified)	inactive	–
CN(C)CCOC(c1ccccc1)c1ccc(Br)cc1 (stereo unspecified)	inactive	–
O=C(OCCCCCCOC(=O)c1ccccc1)c1ccccc1	inactive	–
C[Si](C)(CCCN)O[Si](C)(C)CCCN	inactive	–
CCC(C)O (stereo unspecified)	inactive	–

SMILES	Potency	activity change, negative = cytotoxicity
Nc1cccc([N+](=O)[O-])c1	inactive	–
NS(=O)(=O)c1ccc(N2CCCCS2(=O)=O)cc1	inactive	–
Cc1ncc(CO)c(C=O)c1O	inactive	–
OC[C@H]1O[C@@H](OCCc2ccc(O)cc2)[C@H](O)[C@@H](O)[C@@H]1O	inactive	–
Nc1ccc([N+](=O)[O-])c(C(F)(F)F)c1	inactive	–
O=C(O)c1nc(Cl)c(Cl)c(Cl)c1Cl	inactive	–
CC(C)OC(=O)C(C)N(C(=O)c1ccccc1)c1ccc(F)c(Cl)c1 (stereo unspecified)	56.6 µM (active)	–
C[C@@H](c1ncncc1F)C(O)(Cn1cncn1)c1ccc(F)cc1F (stereo partly specified)	inactive	–
OC(C#CCN1CCCC1)(c1ccccc1)c1ccccc1	inactive	–
CCC(Cl)CCC(Cl)C(Cl)CC(Cl)C(Cl)C(Cl)CCl (stereo unspecified)	inactive	–
O=[N+]([O-])c1ccc(NCCO)c(OCCO)c1	inactive	–
CC(C)(O)c1ccc(CNC(=O)c2cccnc2Oc2ccc(F)cc2)cc1	inactive	–
CC(CSC(=O)c1ccccc1)C(=O)N1C[C@@H](Sc2ccccc2)C[C@H]1C(=O)O (stereo partly specified)	–	1.45% [at 31.6 µM] (inactive)
CCCCC/C=C\C/C=C\CCCCCCCC(=O)NC(C)c1ccccc1 (stereo unspecified)	inactive	–
CN1Cc2cc(C(=O)N3CCC(C4CCNCC4)CC3)ccc2NC(CC(=O)O)C1=O (stereo unspecified)	inactive	–
COc1cc2nc(N(C)CCCNC(=O)C3CCCO3)nc(N)c2cc1OC (stereo unspecified)	inactive	–
COC(C)(C)CCO	inactive	–

Assay: qHTS assay to identify small molecule antagonists of the estrogen related receptor (ERR) signaling pathway from Tox21 library (AID 1224848); also: nearly all actives have a fitted effect of over 50% in size; also: potency is read from the fitted curve at half-maximal effect
Conditions: ERR reporter cell line, luciferase antagonist mode, 18 h; series mostly up to 92.4 µM
Summary of the method: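 ERR cell line, 2,000 cells/well. 6 h settle, then compound (DMSO) added; 18 h at 37 C; ONE-Glo luminescence after 30 min RT.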

SMILES	Potency	activity, negative = inhibition
O=C(NCC1CN(c2ccc(N3CCOCC3=O)cc2)C(=O)O1)c1ccc(Cl)s1 (stereo unspecified)	23.7 µM (active)	–
CC(COCCO)OCCO (stereo unspecified)	inactive	–
CCC(C)(C)CC	inactive	–
CCN(CC)CCNc1ccc(CNC=O)c2sc3ccc(OC)cc3c(=O)c12	2.73 µM (active)	–
CC[N+](C)(CC)CCOC(=O)C(O)(c1ccccc1)C1CCCCC1 (stereo unspecified)	inactive	–
CN1CCC(N(Cc2cccs2)c2ccccc2)CC1	inactive	–
C=C(C)C(=O)OCC	inactive	–
C[N+]1(CC2COC(c3ccccc3)(C3CCCCC3)O2)CCCCC1 (stereo unspecified)	inactive	–
NCCCN1CCOCC1	inactive	–
CC(=O)[O][Al]	inactive	–
NC(=O)C(c1ccccc1)(c1ccccc1)[C@@H]1CCN(CCc2ccc3c(c2)CCO3)C1	inactive	–
CC(=O)[O][Al][O]C(C)=O	inactive	–
CCCCOC(=O)CCCCCCCC(=O)OCCCC	inactive	–
CCCCC(CC)COC(=O)CCCCCCCCC(=O)OCC(CC)CCCC (stereo unspecified)	inactive	–
CN(C)CCOC(c1ccccc1)c1ccc(Br)cc1 (stereo unspecified)	inactive	–
O=C(OCCCCCCOC(=O)c1ccccc1)c1ccccc1	inactive	–
C[Si](C)(CCCN)O[Si](C)(C)CCCN	inactive	–
CCC(C)O (stereo unspecified)	inactive	–

SMILES	Potency	activity, negative = inhibition
Nc1cccc([N+](=O)[O-])c1	inactive	–
NS(=O)(=O)c1ccc(N2CCCCS2(=O)=O)cc1	inactive	–
Cc1ncc(CO)c(C=O)c1O	inactive	–
OC[C@H]1O[C@@H](OCCc2ccc(O)cc2)[C@H](O)[C@@H](O)[C@@H]1O	inactive	–
Nc1ccc([N+](=O)[O-])c(C(F)(F)F)c1	inactive	–
O=C(O)c1nc(Cl)c(Cl)c(Cl)c1Cl	inactive	–
CC(C)OC(=O)C(C)N(C(=O)c1ccccc1)c1ccc(F)c(Cl)c1 (stereo unspecified)	17.2 µM (active)	–
C[C@@H](c1ncncc1F)C(O)(Cn1cncn1)c1ccc(F)cc1F (stereo partly specified)	inactive	–
OC(C#CCN1CCCC1)(c1ccccc1)c1ccccc1	inactive	–
CCC(Cl)CCC(Cl)C(Cl)CC(Cl)C(Cl)C(Cl)CCl (stereo unspecified)	inactive	–
O=[N+]([O-])c1ccc(NCCO)c(OCCO)c1	inactive	–
CC(C)(O)c1ccc(CNC(=O)c2cccnc2Oc2ccc(F)cc2)cc1	30.6 µM (active)	–
CC(CSC(=O)c1ccccc1)C(=O)N1C[C@@H](Sc2ccccc2)C[C@H]1C(=O)O (stereo partly specified)	–	-0.558% [at 19 µM] (inactive)
CCCCC/C=C\C/C=C\CCCCCCCC(=O)NC(C)c1ccccc1 (stereo unspecified)	18.8 µM (active)	–
CN1Cc2cc(C(=O)N3CCC(C4CCNCC4)CC3)ccc2NC(CC(=O)O)C1=O (stereo unspecified)	inactive	–
COc1cc2nc(N(C)CCCNC(=O)C3CCCO3)nc(N)c2cc1OC (stereo unspecified)	9.44 µM (active)	–
COC(C)(C)CCO	inactive	–

Reference: PubChem BioAssay (Tox21)
